An excerpt weighted towards active compounds, which were near 21% of everything screened.
NS1 inh: blocks influenza NS1 protein function; Potency, µM (highest dose often 46.1 µM), without a hit: at the top dose activity, positive = more growth; 270,000 compounds, 0.4% hits; calls by dose curve; note: potency is the fitted concentration of half-maximal effect; actives are rising curves; nearly all actives have a fitted effect of over 50% in size
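S. cerevisiae expressing influenza A NS1, grown in glucose, washed, then diluted 1:100 into pH 6.0 -URA galactose medium with 23 nl compound. Growth recovery read as OD600; NS1-free strain serves as control.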
SARS PLpro yeast: SARS-CoV PLP inhibition in yeast; S. cerevisiae expressing SARS-CoV PLpro, growth rescue; Potency, µM (top dose mostly 32.9 µM), for the others: at the top dose activity, positive = growth rescue, hits mostly activators; 330,000 compounds, 0.19% hits; AID 485353; calls by dose curve; note: potency is the fitted concentration of half-maximal effect; 0% is about no effect; nearly all actives have a fitted effect of over 55% in size
Cycloheximide cs: counter-screen for Shiga toxin inhibitors: cycloheximide protein synthesis inhibition; cell reporter, cycloheximide protein synthesis inhibition counterscreen; max response, %; 300,000 compounds, 12% hits; AID 2314; in the data active = max response mostly above about 13%, no sharp cut-off; inactive = mostly below about 14%; note: read at 38.3 µM for the half of the compounds with a filed dose; 0% is about no effect
Pf growth 96h: P. falciparum growth inhibition at 96 hours; P. falciparum luciferase reporter growth, 96 h; Potency, µM (highest dose often 28.7 µM), without a hit: top-dose activity change, negative = inhibition, hits mostly inhibitors; 320,000 compounds, 6.9% hits; note: potency is the fitted concentration of half-maximal effect; % is set by controls: 0 for no effect and ±100 for the full control effect
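Delayed-death screen, second-generation endpoint: infected erythrocytes, 2% hematocrit, 0.05% parasitemia final; 96 hours at 37 C, 5% CO2; luciferase detection reagent; luminescence decrease equals reduced growth.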
Shiga toxin inh: inhibitors of Shiga toxin in Vero cells | 290,000 compounds, 9.2% hits | inhibition, % at 38.7 µM | Vero cells, Shiga toxin protein synthesis inhibition reporter; in the data active = inhibition mostly above about 28%, no sharp cut-off; inactive = mostly below about 43%; note: 0% is about no effect
Pf growth 48h: P. falciparum growth inhibition at 48 hours (one generation) | P. falciparum luciferase growth in erythrocytes, 48 h | Potency, µM (titrated, usually from 28.7 µM), inactives show top-dose activity change, negative = inhibition, usual class: inhibitors | 310,000 compounds, 5.9% hits | AID 504832; note: potency is the fitted concentration of half-maximal effect; % is set by controls: 0 for no effect and ±100 for the full control effect
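Here the parasites carry a stable luciferase gene and grow inside erythrocytes in Albumax-based RPMI medium with compound for one erythrocytic cycle. Activity is scored as loss of luminescent signal.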
* = called active by the depositor; ? = inconclusive; . = no result shown; [ ] = remark or other dose. Unless noted, calls come from the whole dose curve; as a rule, active = well fitted inhibition curve with a large enough effect; inconclusive = small, poorly fitted or top-dose-only effect, or another doubt; inactive = no such curve, though single readings can be large or run the other way.

SMILES	NS1 inh	SARS PLpro yeast	Cycloheximide cs	Pf growth 96h	Shiga toxin inh	Pf growth 48h
O=C(c1ccco1)N(CC1CCCO1)c1nc(-c2ccccc2)cs1 (stereo not drawn)	-31%	-16%	1	.	-4	?
CCN(C(=O)COC(=O)CC1CCCCC1)c1c(N)n(Cc2ccccc2)c(=O)[nH]c1=O	.	2%	.	?	.	?
COc1cccc2sc(NC(=O)c3ccc(Br)s3)nc12	-3%	-6%	32*	22%	72	.
O=C(CCn1c(=O)oc2ccccc21)NCc1cccs1	-5%	-7%	-2	-5%	-1	34%
CCOc1ccc2[nH]c(=O)c(CN(Cc3ccco3)Cc3nnnn3Cc3ccccc3)cc2c1	-22%	-4%	6	-17%	-12	-18%
COc1ccc(NC(=O)c2cc(C3CC3)nc3c2cnn3C(C)C)cc1OC	.	-3%	.	15µM*	.	?
Cc1cccc(OCC(=O)NCC(=O)N/N=C/c2ccc(O)cc2O)c1	-3%	7%	-1	?	14	10µM*
Cc1ccc(S(=O)(=O)NC(CC(C)C)C(=O)N2CCCC2)cc1 (stereo not drawn)	12%	5%	-1	41%	-6	?
ClCc1csc(-c2ccccc2Cl)n1	.	0%	13	16%	5	-4%
COCCNC(=S)N(CCc1c(C)[nH]c2ccc(C)cc12)Cc1ccco1	.	-1%	11	?	-22	?
O=C(NNC(=O)C12CC3CC(CC(C3)C1)C2)c1csc(N2CCOCC2)n1	.	2%	.	13µM*	.	?
O=C(CC(c1ccccc1)c1ccco1)Nc1nccs1 (stereo not drawn)	-21%	16%	8	9.3µM*	15	10µM*
Cc1noc(C)c1C(=O)OCC(=O)Nc1ccc(N2CCOCC2)cc1	.	1%	.	.	.	.
C=C[C@@H]1c2c(F)cccc2N(S(=O)(=O)c2ccc(C)cc2)[C@H](c2ccc(C(=O)OC)cc2)C1(C#N)C#N	.	6%	.	12µM*	.	4.1µM*
CCCOc1ccc(NC(=O)CC2C(=O)N(CC)C(=S)N2CCNC(C)=O)cc1 (stereo not drawn)	-14%	-1%	-4	6%	-15	-5%
O=c1c2ccccc2nnn1COc1cccc(Cl)c1	-3%	-1%	55*	83%	124*	97%
Clc1ccc(-c2noc(CCCc3ccccc3)n2)cc1	3%	4%	8	8%	-5	.
COC(=O)C(C(C)C)N(Cc1cc(OC)cc(OC)c1)S(=O)(=O)CCl (stereo not drawn)	.	-1%	.	.	.	.
O=C(Nc1ccc(Nc2ccncc2)cc1)c1ccc(Nc2ccnc3ccc([N+](=O)[O-])cc23)cc1	5%	-1%	1	0.093µM*	-5	0.093µM*
CCOC(=O)c1oc2cccc(OCC(O)CNC(C)C)c2c1C (stereo not drawn)	3%	-6%	5	1.3µM*	11	9.3µM*
CCN(C1CCCCC1)S(=O)(=O)c1ccc(S(=O)(=O)NCCc2ccncc2)cc1	-96%	6%	-3	?	-6	.
O=C(/C=C/c1cccs1)N1CCN(c2ccccc2)CC1	-6%	0%	0	?	-11	-8%
CCCNC(=O)c1cccc(COc2ccccc2OC)c1	-2%	-1%	50*	13%	123*	358%
O=C(Nc1ccc(Br)cc1)C1CCCN(C2=NS(=O)(=O)c3ccccc32)C1 (stereo not drawn)	.	9%	.	?	.	?
CC1CCCCN1CCNC(=O)CCc1nnc2n(Cc3ccccc3)c(=O)c3ccccc3n12 (stereo not drawn)	5%	4%	-1	?	5	?
O=C(/C=C/c1ccc(Cl)cc1)NCc1ccco1	-20%	-3%	25*	?	94*	-30%
CCOC(=O)c1sc(/N=C/c2ccc(O)cc2O)cc1C	-18%	13%	40*	-25%	41*	12%
N#C/C(=C\c1ccc(-c2ccccc2C(=O)O)o1)c1nc2ccccc2[nH]1	3%	-5%	12	?	-4	.

Assay outcomes (PubChem)
